From PubChem
Cruzain noTriton – qHTS Assay for Promiscuous and Specific Inhibitors of Cruzain (without detergent). purified cruzain, Z-FR-AMC fluorescence, no detergent. Potency, µM, for the others: max response, negative = inhibition, usual class: inhibitors. 200,000 compounds, 2.3% hits. AID 1476, 2009;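 also: plate controls were enzyme without inhibitor for no effect and buffer without enzyme for full effect; nearly all actives have a fitted effect of over 40% in size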
Target sequence (P25779 123-467 limits assumed): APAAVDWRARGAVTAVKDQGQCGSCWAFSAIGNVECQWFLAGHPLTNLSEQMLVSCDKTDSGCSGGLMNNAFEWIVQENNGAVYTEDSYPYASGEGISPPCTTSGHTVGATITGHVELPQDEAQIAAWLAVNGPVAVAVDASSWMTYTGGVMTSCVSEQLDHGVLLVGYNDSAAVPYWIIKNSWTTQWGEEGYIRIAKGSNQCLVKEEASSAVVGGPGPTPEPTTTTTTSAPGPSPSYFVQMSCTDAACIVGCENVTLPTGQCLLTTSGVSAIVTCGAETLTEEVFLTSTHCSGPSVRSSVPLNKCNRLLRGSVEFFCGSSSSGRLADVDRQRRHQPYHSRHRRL
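Detergent-free condition (0.00005% Triton X-100) in acetate buffer pH 5.5 with DTT. 1.5 nM enzyme and compound were pre-mixed 15 min, then 2 uM Z-FR-AMC substrate added; reaction progress from fluorescence change between first and third reads (60 s).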
Cruzain inh Det – qHTS Assay for Promiscuous and Specific Inhibitors of Cruzain (with detergent); Cruzipain (Trypanosoma cruzi), P25779; purified cruzain, Z-FR-AMC fluorescence, 0.01% Triton; 200,000 compounds, 0.43% hits; Potency, µM, for the others: max response, negative = inhibition, most hits filed as inhibitors;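 also: plate controls were neutral wells for no effect and buffer without enzyme for full effect; nearly all actives have a fitted effect of over 40% in size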
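Detergent-containing arm of a paired screen for aggregation-based inhibition: 0.01% Triton X-100 present. Cruzain at 1.5 nM cleaved 2 uM Z-FR-AMC at pH 5.5 with 5 mM DTT; AMC fluorescence gain over 60 s measured activity.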
An asterisk follows results filed as active; ? = inconclusive. The list is not random: actives were taken first. Their share in the collection is about 2.4%. Calls follow the shape of the dose curve; as a rule, active = well fitted curve in the direction sought with a large enough effect; inconclusive = small, poorly fitted or top-dose-only effect, or another doubt; inactive = no such curve, though single readings can be large; an effect the other way counts as inactive or inconclusive. Potency is read from the fitted curve at half-maximal effect.

SMILES	Cruzain noTriton	Cruzain inh Det
COc1ccc2cc(C(=O)NCc3ccc4c(c3)CCN4C(=O)c3ccc(F)cc3)[nH]c2c1	25µM*	-1%
Cc1ccc(-c2nn(-c3ccccc3)cc2/C=N/NC(=O)c2ccc(Br)o2)cc1	?	1%
O=C(c1ccc2c(c1)N(Cc1cccc(Cl)c1)C(=O)c1ccccc1S2=O)N1CCN(c2cccc(C(F)(F)F)c2)CC1 (stereo not drawn)	25µM*	-3%
Cc1ccc(CNS(=O)(=O)c2ccc3[nH]c4c(c3c2)CCCCC4)cc1	-11%	-20%
CCN(CC)S(=O)(=O)c1ccc(/C=C/C(=O)OCC(=O)Nc2cccc3ccccc23)cc1	-10%	-2%
CC(Oc1ccc(F)cc1)C(=O)NCC1(N(C)C)CCCCC1 (stereo not drawn)	-5%	2%
COc1ccc(-c2cc(C(=O)OCC(=O)c3cccc([N+](=O)[O-])c3)c3cc(C)ccc3n2)cc1	10µM*	1%
CCn1c(SCC(=O)Nc2cc(C)ccc2F)nnc1-c1ccccc1O	3%	-3%
COC(=O)c1ccc(C(=O)OC)c(NC(=O)N2CC3CCCN3c3ccccc32)c1 (stereo not drawn)	10%	-4%
CC(=O)[C@H]1CC[C@@H]2[C@]1(C)CC=C1[C@@]23C=C[C@]2(C[C@H](O)CC[C@@]12C)[C@H](C(=O)O)[C@@H]3C(=O)O	-3%	-3%
CCOC(=O)c1c(NC(=O)c2ccccc2Br)sc2c1CCc1ccccc1-2	16µM*	-6%
COc1ccccc1NC(=O)CSc1nnc(-c2nonc2NC(C)=O)n1-c1ccccc1	?	-4%
CCc1ccc(NCc2cc3ccc(OC)cc3n(CC(=O)Nc3c(C)cc(C)cc3C)c2=O)cc1	3%	-2%
Cc1csc(NC(=O)c2cc3c(C)nn(Cc4ccccc4Cl)c3s2)n1	25µM*	-6%
CC(C)c1ccc(/C(C(=O)O)=C(\O)C(=O)O)cc1	-12%	-1%
COc1ccccc1NC(=O)CCC(=O)c1ccc(-c2ccccc2)cc1	-3%	-7%
CN(C)c1ccc(-c2nc(-c3cccs3)c(-c3cccs3)[nH]2)cc1	?	-6%
COc1cc2c(cc1NC(=O)/C=C/c1cc(OC)c(OC)c(OC)c1)oc1ccccc12	?	-5%
COC(=O)c1sc2nc(SCc3ccccc3C)n(N)c(=O)c2c1C	32µM*	-3%
COc1ccccc1NC(=O)c1ccc2nc(-c3ccccc3)c(-c3ccccc3)nc2c1	32µM*	5%
CCOc1ccccc1NC(=S)NC(=O)CCCOc1ccc(Cl)cc1Cl	20µM*	-2%
Cc1ccc(-c2nc3ccccc3s2)cc1NC(=S)NC(=O)c1cccc2ccccc12	6.3µM*	-4%
Cc1ccc(C(=O)NCC(=O)OCC(=O)c2cc(C)n(Cc3ccco3)c2C)cc1	-1%	-30%
COc1ccc(-n2c(=O)cnc3cnc(OC)nc32)cc1	-1%	-2%
Cc1ccccc1-c1nc(-n2ccnc2)c2ccccc2n1	6%	-6%
SMILES	Cruzain noTriton	Cruzain inh Det
CC1Cc2ccccc2N1c1ncnc2c1nnn2Cc1ccccc1Cl (stereo not drawn)	25µM*	-21%
COc1ccc(OC)c(NC(=O)c2ccc3c(c2)c(C)c(C)n3Cc2ccc(F)cc2)c1	5µM*	1%
Cc1cc2cc(CNC(=O)Nc3cccc(Cl)c3)ccc2n1C	13µM*	2%
O=C(NC(=S)Nc1ccc(N2CCOCC2)cc1)c1ccc2c(c1)OCCO2	-16%	-9%
COc1ccc(NC(=O)Cn2c(=O)oc3cc(S(=O)(=O)N4CCCCC4C)ccc32)cc1 (stereo not drawn)	-6%	-3%
COC(=O)c1c(-c2ccccc2)csc1NC(=O)CSc1ncnc2sc(C)c(C)c12	6.3µM*	-1%
Cc1ccc2onc(CC(=O)N3CCN(c4ccccc4F)CC3)c2c1	?	-7%
COC(=O)c1ccc(NC(=O)COc2ccc(C3C(C#N)=C(N)Oc4c3ccc3ccccc43)cc2OC)cc1 (stereo not drawn)	7.9µM*	2%
ClCBr	-5%	1%
CC(Oc1ccccc1)C(=O)Nc1ccc(S(=O)(=O)NCC2CCCO2)cc1 (stereo not drawn)	-12%	0%
COc1ccc(C(=O)NCc2ccc3c(c2)CCN3C(=O)c2ccc(F)cc2)cc1	10%	0%
CCc1ccc(NC(=O)CN(c2ccc(C)cc2)S(=O)(=O)c2cccs2)cc1	-15%	-5%
Cc1nc(NCc2ccccc2)c2nc(-c3ccccc3)n(CCCN3CCOCC3)c2n1	1%	-9%
CCOc1ccc(-n2c(=O)c3c4c(sc3n(Cc3cccc(C)c3)c2=O)CCCC4)cc1	-2%	1%
Cc1ccccc1C(=O)NC1(C(F)(F)F)C(=O)Nc2c1c(=O)[nH]c(=O)n2-c1ccc(F)cc1 (stereo not drawn)	1%	1%
COc1ccc(C(=O)Nc2ccc(-c3cc4ccccc4oc3=O)c(C)c2)cc1OC	?	-2%
COP(=O)(OC)c1nc(-c2cccc3ccccc23)oc1NCCc1ccccc1	?	25µM*
C[C@H]1OC(=O)CC[C@@H]2[C@]1(C)CCC1[C@@]2(C)CC[C@@]2(C)C3CC(C)(C)CC[C@]3(CO)CC[C@]12C (stereo partly drawn)	-12%	2%
COc1ccc2c(c1)O[C@@H](c1ccc3c(c1)OCO3)[C@H](OC(=O)Nc1ccc(OC(F)F)cc1)C2=O	2%	-2%
CCn1c(=N)c(C(=O)NC2CCCC2)cc2c(=O)n3ccccc3nc21	-1%	-9%
Cc1cccc(N2CCN(C(=O)c3cnn(-c4ccccc4Cl)c3C3CCN(C(=O)OC(C)(C)C)CC3)CC2C)c1 (stereo not drawn)	-12%	-1%
C=CCn1c(C)cc(C(=O)COC(=O)C2CC(=O)N(Cc3ccccc3)C2)c1C (stereo not drawn)	22%	3%
N=c1c(C(=O)NCC2CCCO2)cc2c(=O)n3ccccc3nc2n1Cc1cccnc1 (stereo not drawn)	?	28µM*
CCN(CC)c1ccc(-c2nn3c(-c4n[nH]c5c4CCC5)nnc3s2)cc1	0%	-2%
COc1ccc(-c2cc(C#N)nc(N3CCNCC3)n2)cc1	32µM*	-24%
SMILES	Cruzain noTriton	Cruzain inh Det
S=C(Nc1ccccc1)Nc1nc2ccccc2n1CCOc1ccccc1	10µM*	4%
COC(=O)c1sc2nc(SCc3cccc(Cl)c3)n(N)c(=O)c2c1C	?	-12%
CCCC/C=C/C(NC(=O)c1ccco1)c1ccccc1 (stereo not drawn)	-4%	-3%
C[C@H](CC(C#N)(c1ccccc1)c1ccccc1)N1CCCCC1	9%	-1%
CCC[C@H]1C[C@H](C(=O)N[C@H]([C@@H]2O[C@H](SC)[C@@H](O)[C@H](O)[C@@H]2O)[C@H](C)O)N(C)C1	-7%	1%
Cc1ccc(NC(=O)CN2CCN(c3ccccc3F)CC2)cc1F	6%	-4%
COc1ccc(COC(=O)C2=C(C)NC(=O)CC2c2cccc(Cl)c2Cl)cc1 (stereo not drawn)	0%	-3%
COc1ccccc1-c1nccc(N2CCN(C)CC2)n1	-15%	1%
CCOC(=O)c1sc(NC(=O)CSc2nnnn2-c2ccc(C)cc2)c(C(=O)OCC)c1C	-29%	1%
CC(C)[C@]1(O)[C@@H](OC(=O)c2ccc[nH]2)[C@]2(O)[C@@]3(C)C[C@@]4(O)O[C@@]5([C@H](O)[C@@H](C)CC[C@]35O)[C@]2(O)[C@]41C	-3%	2%
O=C(COC(=O)CNC(=O)c1ccccc1F)Nc1ccc2c(c1)OCCO2	3.2µM*	8.9µM*
COc1ccc(OC)c2sc(NC(=O)c3ccc(Br)s3)nc12	16µM*	-5%
CCCC(=O)Nc1nc(C)c(-c2csc(Nc3ccccc3C)n2)s1	-27%	2%
